Rows were chosen to be rich in hits. Some 7.4% of all compounds tested hit in one or more screens of this group.
D1 mod: allosteric modulators of human D1 dopamine receptor; P21728; HEK293 D1, CRE-luciferase, dopamine EC30 potentiation; actives deviate in either direction; B-score at 10 µM; 5.9% of 58,000 active; AID 641;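 active = luminescence count or its row- and column-corrected plate score outside the 99.7% band of the plate's sample wells, on either side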
DAT uptake mod: modulates human dopamine transporter uptake under cocaine. B-score at 10 µM. LLC-PK1 hDAT cells, [14C]-dopamine uptake with cocaine IC80; actives deviate in either direction. Q01959. 1.3% of 110,000 active;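 active = Z score or B-score, a plate-position-corrected score, falls beyond the plate's 99.7% confidence bounds, in either direction; inactive = both scores lie inside the 99.7% bounds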;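 note: scored against the spread of the other compound wells on the same plate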
FXIIa mix inh: inhibitors of human coagulation factor XIIa, pooled mixtures; P00748; purified FXIIa, fluorogenic substrate; inhibition, % at 5 µM; 0.2% of 62,000 active;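 note: 0% = enzyme without compound and 100% = no enzyme blank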
FXIa mix inh: blocks human factor XIa in pooled compound mixtures | P03951 | purified FXIa, fluorogenic substrate | inhibition, % at 5 µM | 0.19% of 62,000 active;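 note: each value is inhibition by a whole ten-compound pool holding the compound; 0% = enzyme with no mixture and 100% = wells lacking enzyme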
Target sequence (P03951 19-387 limits assumed): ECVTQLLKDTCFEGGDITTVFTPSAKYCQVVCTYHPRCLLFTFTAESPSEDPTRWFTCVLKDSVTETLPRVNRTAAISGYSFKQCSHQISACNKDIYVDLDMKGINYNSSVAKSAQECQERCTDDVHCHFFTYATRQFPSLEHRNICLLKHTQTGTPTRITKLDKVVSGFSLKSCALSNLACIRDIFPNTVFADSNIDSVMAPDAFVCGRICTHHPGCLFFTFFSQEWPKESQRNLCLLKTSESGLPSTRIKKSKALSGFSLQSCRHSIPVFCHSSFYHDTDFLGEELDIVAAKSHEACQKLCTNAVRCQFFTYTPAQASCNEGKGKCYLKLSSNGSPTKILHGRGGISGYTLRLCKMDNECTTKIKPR
Target sequence (P03951 388-625 limits assumed): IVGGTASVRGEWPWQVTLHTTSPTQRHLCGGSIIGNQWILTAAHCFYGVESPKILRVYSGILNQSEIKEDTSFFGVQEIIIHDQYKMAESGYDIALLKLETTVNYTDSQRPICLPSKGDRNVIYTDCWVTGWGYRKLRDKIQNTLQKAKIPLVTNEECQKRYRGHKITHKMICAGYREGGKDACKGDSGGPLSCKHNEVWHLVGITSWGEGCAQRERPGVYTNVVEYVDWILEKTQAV
M1 ag: activates the M1 muscarinic receptor; 3% of 64,000 active; CHO-M1 cells, Fluo-4 calcium fluorescence, agonist mode; stronger effect = higher value; B-score at 10 µM;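 active = fluorescence rise, raw or as B-score row- and column-corrected plate score, outside the 99.7% band of its plate's samples, either direction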
M1 antagonist: blocks the rat M1 muscarinic receptor response to acetylcholine; P08482; CHO-M1 cells, Fluo-4 calcium, ACh EC80 antagonist mode; stronger effect = lower value; B-score at 10 µM; 3.4% of 64,000 active; AID 628;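 active = calcium fluorescence response, raw or row-and-column corrected B-score, differing from the plate sample mean either way at a set confidence level, mostly lower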
M1 ag confirm: rat M1 muscarinic agonism, confirmation; shares compounds with M1 ag; CHO-M1 cells, Fluo-4 calcium fluorescence, agonist mode; actives lie on both sides; fluorescence change (max-min) at 10 µM; 19% of 1,700 active; AID 1488;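 active = fluorescence change differs from the solvent-only DMSO control mean at a set confidence level in both duplicate runs; inconclusive = differs from solvent-only control mean in just one of two runs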;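 note: an EC20 dose of acetylcholine follows compound addition during the same imaging run; raw fluorescence intensity difference in instrument units with no normalization to controls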
M4 ag counter: activates rat M4 receptor in counter-screen for M1 agonists. CHO M4/Gqi5 cells, Fluo-4 calcium fluorescence, agonist mode; actives lie on both sides. fluorescence change (max-min) at 10 µM. 9% of 1,700 active. shares compounds with M1 ag;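 active = fluorescence change differing from the plate's solvent-only control wells at 99.7% confidence in both duplicates, whether higher or lower; inconclusive = differs from solvent controls in only one of two duplicates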
* hit, by the source's call; ? = inconclusive; . = no result shown; ! = a repeat was not active. Cut-off read from the data, not from the text of the source, unless noted: active = inhibition above about 20% (passing the limit was not always enough); inactive = the rest.

SMILES	D1 mod	DAT uptake mod	FXIIa mix inh	FXIa mix inh	M1 ag	M1 antagonist	M1 ag confirm	M4 ag counter
COc1ccc2c(c1OC)C(=O)N1c3ccccc3C(=O)N(c3ccccc3)C21 (stereo not given)	.	-0.432	-0.3	7.3	13.4*	-1.34	?	-37
CC(C)(C)OC(=O)N1CC=C2C(C#N)=C(N)C(C#N)(C#N)C(c3cccs3)C2C1 (stereo not given)	0.0385	0.952	-2.4	11.1	4.68*	-0.778	-8.28	?
Cc1cc([N+](=O)[O-])nn1Cc1ccccc1F	.	-0.508	.	.	.	.	.	.
CCOC(=O)C(C)Oc1ccc(C2NC(=O)NC(C)=C2C(C)=O)cc1Br (stereo not given)	0.896	-0.288	8.0	0.9	-0.104	0	.	.
Cc1cc(C)nc(SCc2nnc(SCC(=O)NCc3ccco3)n2-c2ccccc2)n1	0.249	-0.177	0.0	-0.2	.	.	.	.
Cc1nn(-c2ccccc2)c(N2CCCC2)c1/C=N/n1cnc2scc(-c3ccccc3)c2c1=O	-0.112	2.3	-13.1	0.0	9.13*	-2.44*	5.57	-14.6
CCCCn1cc(C(=O)c2cc(Br)ccc2O)cc(C#N)c1=O	.	0.525	.	.	.	.	.	.
COC(=O)c1cccc(NS(=O)(=O)c2cccs2)c1C	0.147	1.7	-15.1	1.7	-1.29	-0.589	.	.
CN(C)c1ccc(/C=C/c2cc[n+]([O-])cc2)cc1	-0.418	-1.59	11.9	-4.8	247*	0.232	876*	895*
O=C(CCNS(=O)(=O)c1cccc2nonc12)NCCc1ccc(Cl)cc1	0.0437	0.465	3.0	2.4	-0.767	-0.742	.	.
COc1ccc(C2C(C#N)=C(N)SC(N)=C2C#N)cc1OC	.	-0.366	-5.1	5.3	38.1*	-0.216	-11.4	-50.7
Cn1c(SCC(=O)c2ccc(F)cc2)nnc1-c1ccccc1N	-0.531	-0.28	5.3	16.0	0.0657	0.349	.	.
COc1cccc(N2CCN(Cc3nc(N)nc(Nc4ccccc4)n3)CC2)c1	-1.31	1.55	5.0	4.8	6.27*	-0.0044	-28.5	-45.2
COc1ccc(NC(=S)NCCc2ccc(Cl)cc2)c(OC)c1	.	0.862	.	.	.	.	.	.
Cn1c(=O)c2c(-c3ccccc3)n(C3CCCCC3)cc2n(C)c1=O	4.27	-0.146	2.4	-2.8	0.0795	-0.176	.	.
COc1ccccc1Nc1nc(N2CCOCC2)nc(N2CCOCC2)n1	.	0.00529	.	.	.	.	.	.
CCOC(=O)C1CCCN(Cc2cc(Br)c(OC)cc2OC)C1 (stereo not given)	-0.651	1.22	10.2	-24.4	7.86*	-1.16	45.6	?
O=C(Nc1nc(-c2cc3ccccc3oc2=O)cs1)c1ccco1	.	1.15	9.7	15.2	1.6*	-0.0027	2.61	-33
O=[n+]1c2c(n([O-])c3cc(F)c(N4CCCC4)cc31)CCCC2	-0.712	-1.67	-19.8	3.5	188*	0.9	593*	561*
O=C(CSc1n[nH]c(=O)n1C1CC1)Nc1cc(Cl)ccc1Oc1ccccc1	-2.52	-0.31	6.6	2.3	6.89*	-2.73*	-13.5	-13.9
COCC(C)NC(=O)NC1(C(F)(F)F)Oc2ccc(Cl)cc2O1 (stereo not given)	-0.138	-3.16*	3.8	0.4	6.4*	0	?	-47
C=C1CCN([C@@H](CC(C)C)C(=O)NCc2ccc(Cl)cc2)S(=O)(=O)c2ccccc21	.	1.14	.	.	.	.	.	.
CN1CC=C2C(C#N)=C(N)C(C#N)(C#N)C(Cc3ccccc3)C2C1 (stereo not given)	-0.696	-0.449	4.2	-4.5	29.6*	-0.697	98.4*	63
CCOc1cccc(C(=O)Nc2cccc(-c3nc4ncccc4o3)c2C)c1	-0.841	-0.0948	-16.2	10.5	4.19*	0.107	?	-79.7*
O=C(CSC1=NCCS1)Nc1ccnc2ccccc12	-2.57	-0.226	-16.9	2.2	4.23*	-1.49	7.12	?
C=CCn1c(SCC(=O)c2ccc(OC)cc2)nnc1C(C)NC(=O)c1cccs1 (stereo not given)	0.783	0.624	1.6	2.2	-2.82*	0.715	?	-52.3

Screening results (PubChem BioAssay)
